Bioassay records deposited in PubChem BioAssay by National Center for Advancing Translational Sciences (NCATS).
Most compounds without a hit are left out; they make up all but 8.3% or so of the library.
BCR signal inh: inhibitors of chronic active B-cell receptor signaling; ABC-DLBCL IkBa-CBG/CBR reporter, luminescence ratio, 4 h; Potency, µM (highest dose often 46.1 µM), most hits filed as inhibitors; hit rate 0.05% among 340,000; active means well fitted inhibition curve with a large enough effect in the signal ratio, with a control signal flat, not every such curve was filed as active; inconclusive means small, poorly fitted or top-dose-only effect, or effect the other way, or a change in a side signal; the % refers to the signal ratio
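Doxycycline induced both beetle luciferases in TMD8 lymphoma cells; IKK-driven degradation limits the IkappaBalpha-fused green signal, while red luminescence normalises for cell number and nonspecific effects. Compounds tested up to 46 uM, 4 hrs.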
RORg inh: blocks mouse ROR gamma transcriptional activity. hit rate 5.4% among 310,000. Drosophila S2 Gal4-RORgamma UAS-luciferase reporter, 20 h. Potency, µM (series often up to 53.6 µM), most hits filed as inhibitors. P51450; further: nearly all actives have a fitted effect of over 60% in size
Target sequence (P51450 whole entry, looked up, the tested form may be a part): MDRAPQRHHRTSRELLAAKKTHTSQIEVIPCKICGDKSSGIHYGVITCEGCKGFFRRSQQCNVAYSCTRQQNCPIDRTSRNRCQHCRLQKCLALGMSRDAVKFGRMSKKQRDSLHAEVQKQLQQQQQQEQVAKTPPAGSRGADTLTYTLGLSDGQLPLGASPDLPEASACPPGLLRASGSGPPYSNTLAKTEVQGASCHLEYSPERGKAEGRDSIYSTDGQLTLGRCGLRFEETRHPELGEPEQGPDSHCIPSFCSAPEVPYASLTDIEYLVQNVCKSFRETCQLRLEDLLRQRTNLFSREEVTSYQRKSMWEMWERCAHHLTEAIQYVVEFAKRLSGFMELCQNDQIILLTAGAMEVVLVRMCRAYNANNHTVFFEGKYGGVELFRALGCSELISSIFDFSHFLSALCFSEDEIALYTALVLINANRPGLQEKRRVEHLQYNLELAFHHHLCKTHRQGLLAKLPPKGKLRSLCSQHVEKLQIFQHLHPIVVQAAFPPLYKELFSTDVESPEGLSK
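Luminescence from a UAS-regulated Photinus luciferase reporter in stably transfected Drosophila Schneider cells is measured; decreased signal marks ROR gamma inhibition. Fusion expression is induced by 700 uM copper sulfate for 20 hr.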
MCF10A rerep: induces DNA re-replication in MCF 10a normal breast cells; MCF 10A DNA re-replication, Hoechst nuclear intensity, 48 h; Potency, µM (series often up to 46.1 µM), actives largely listed as activators; hit rate 2.9% among 350,000; further: nearly all actives have a fitted effect of over 50% in size
SW480 rereplic: DNA re-replication induction in SW480 cells | Potency, µM (highest dose often 46.1 µM), hits mostly activators | hit rate 1.8% among 340,000 | AID 624297 | SW480 DNA re-replication, Hoechst DNA content imaging, 48 h; further: nearly all actives have a fitted effect of over 55% in size
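250 cells/well; 23 nL cpd via pin tool; 48 hr, 37 C, 5% CO2; Hoechst 40 min; imager read of total nuclear intensity, ex 405/em 500-530 nm.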
Gal4-VP16 FLuc: inhibits Gal4-VP16 luciferase reporter, ROR gamma counter-screen | Drosophila S2 Gal4-VP16 UAS-luciferase, luminescence, 20 h | hit rate 3.5% among 310,000 | Potency, µM (series often up to 53.6 µM), usual class: inhibitors | AID 2546;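 further: Gal4-VP16 expression switched on by copper sulfate through the metallothionein promoter; nearly all actives have a fitted effect of over 50% in size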
Giardia kill: Giardia lamblia killing; Giardia lamblia trophozoite viability; activity change, % at 7.66 µM, hits read low; hit rate 0.15% among 340,000; in the data active means activity change below about -80%; inconclusive means between about -30% and that limit;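 further: parasites exposed to compound for two days anaerobically before the ATP read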
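Giardia trophozoites, 100 cells per well, were exposed to compounds for 48 hrs at 37 deg C under anaerobic conditions; viability was then read as ATP content by bioluminescence after 15-30 min at room temperature.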
Each line names hits and unclear results; the compound was inactive in the other large screens. Unless noted, the call rests on the fitted dose curve; in most records, active means well fitted curve in the direction sought with a large enough effect; inconclusive means small, poorly fitted or top-dose-only effect, or another doubt; inactive means no such curve, though single readings can be large; an effect the other way counts as inactive or inconclusive.

COC(=O)c1ccc(S(=O)(=O)N2CCN(C(c3ccccc3)c3ccccc3)CC2)n1C	BCR signal inh inconclusive
CC(=O)Nc1sc(C)c(C)c1C(=O)OCC(=O)NC(C)c1ccccc1 (configuration not stated)	SW480 rereplic inconclusive (no result: RORg inh, Gal4-VP16 FLuc)
O=C(O)c1cc(-c2c[nH]c3ccccc23)nc2ccc3ccccc3c12	BCR signal inh inconclusive, Giardia kill inconclusive
COc1ccc(C)c(-n2c(N)cc(=O)n(Cc3ccccc3)c2=O)c1	BCR signal inh inconclusive
CC1CCCN(S(=O)(=O)c2cnc[nH]2)C1 (configuration not stated)	none
CCOC(=O)[C@@H]1[C@H]2COc3cc(OC)ccc3[C@@H]2N2C(=O)N(c3cccc(Cl)c3)C(=O)[C@@]12C	RORg inh 11µM
CN1C(=O)C(=O)/C(=C(/O)c2ccc(Br)cc2)C1c1cccc([N+](=O)[O-])c1 (configuration not stated)	MCF10A rerep inconclusive
Nc1cccc(C(=O)Nc2ccc3nc(-c4cccnc4)[nH]c3c2)c1	BCR signal inh inconclusive
Cn1c(CSCc2ccccc2Cl)n[nH]c1=S	none
S=C(NCCc1ccccn1)Nc1ccccc1Cl	RORg inh 6.3µM, SW480 rereplic 9.2µM, Gal4-VP16 FLuc 13µM
Cc1cccc(OCCOC(=O)c2c(-c3ccccc3)noc2C)c1	RORg inh inconclusive, MCF10A rerep 18.4µM, SW480 rereplic 8.2µM
O=c1cnnc(N/N=C/c2ccccn2)[nH]1	MCF10A rerep inconclusive, SW480 rereplic inconclusive
CCN(CC)CCCC(C)Nc1nccc2c(Cl)cccc12 (configuration not stated)	MCF10A rerep inconclusive, SW480 rereplic inconclusive (no result: BCR signal inh, RORg inh, Gal4-VP16 FLuc)
Cc1ccc(C)c(NC(=O)CSc2nc(N)c(NC(=O)c3cccs3)c(=O)[nH]2)c1	none
CCCc1nnc(NC(=O)c2nc(S(=O)(=O)Cc3ccc(C)cc3)ncc2Cl)s1	BCR signal inh inconclusive, RORg inh inconclusive, MCF10A rerep 3.66µM, SW480 rereplic 8.2µM, Gal4-VP16 FLuc inconclusive
COc1cccc(CN2CCN(Cc3cccc(Br)c3)CC2)c1OC	MCF10A rerep inconclusive
COc1ccc(C2/C=C\CN(CC(C)C)C(Cc3ccccc3)C(=O)N2Cc2ccc(F)cc2)cc1 (configuration not stated)	RORg inh inconclusive, Gal4-VP16 FLuc inconclusive (no result: BCR signal inh, MCF10A rerep, SW480 rereplic)
O=C(NC(=S)NCc1ccccc1)c1ccc(Br)o1	RORg inh inconclusive, Gal4-VP16 FLuc 12.6µM (no result: MCF10A rerep, SW480 rereplic, Giardia kill)
CCN(CC)C(=O)c1ccc(CS(=O)(=O)Cc2ccccc2)cc1	none
CCCn1c(/N=C/c2c[nH]c3ccccc23)nc2ccccc21	none
C/C(=N/Nc1nc(-c2ccccc2)cc(-c2ccc(F)cc2)n1)c1cccc(N)c1	BCR signal inh inconclusive, RORg inh 11µM, SW480 rereplic inconclusive, Gal4-VP16 FLuc 14µM
CCOC(=O)c1c(C)[nH]c(C)c1C(=O)COC(=O)c1cccnc1SC	none (no result: RORg inh, Gal4-VP16 FLuc)
CCCC(=O)NC(c1ccc(OC)c(OC)c1)c1cc(Cl)c2cccnc2c1O (configuration not stated)	RORg inh 2.8µM, MCF10A rerep 8.2µM, SW480 rereplic 1.8µM, Gal4-VP16 FLuc 5µM
CCCCN(C(=O)CCN1C(=O)C2CC=CCC2C1=O)c1c(N)n(CCCC)c(=O)[nH]c1=O (configuration not stated)	none (no result: BCR signal inh, RORg inh, Gal4-VP16 FLuc)
Nc1nc(C(F)(F)F)cc(=O)n1N	none
Cc1cccc(-n2c(=O)c(C#N)cc3c(=O)n4ccccc4nc32)c1	MCF10A rerep inconclusive, SW480 rereplic 16µM
O=C(COC(=O)c1ccc(O)cc1O)c1ccc2c(c1)OCO2	RORg inh 7.1µM, Gal4-VP16 FLuc inconclusive
COc1ccc(NC(=S)Nc2ccccc2SC)c(OC)c1	RORg inh 11.2µM, Gal4-VP16 FLuc inconclusive
O=C(NC1CCSc2ccccc21)c1c(F)cccc1Cl (configuration not stated)	BCR signal inh inconclusive
COc1cc(/C=N/NC(=O)c2ccc3c(c2)OCCO3)cc(Br)c1O	BCR signal inh inconclusive, RORg inh 16µM, Gal4-VP16 FLuc inconclusive
O=C(c1ccc(Cl)cc1Cl)c1ncc(C(F)(F)F)cc1Cl	none
CCOC(=O)c1c(-c2ccc(C)cc2)csc1NC(=O)C1CCCO1 (configuration not stated)	MCF10A rerep 13µM
Cc1c(OCC(=O)NCC(O)c2ccccc2)ccc2c(-c3ccccc3)cc(=O)oc12 (configuration not stated)	BCR signal inh inconclusive, RORg inh inconclusive
CCn1c(C(C)NC(=O)c2cccs2)n[nH]c1=S (configuration not stated)	none
Cc1cc(Br)cc(C)c1OCC(=O)NNC(=O)CCC(=O)NCc1ccccc1	none
Cc1cc(C)c(C)c(S(=O)(=O)N2CCN(c3ccccn3)CC2)c1C	none
C/C(=C\c1ccccc1)C(=O)Nc1ccc(Cl)cn1	BCR signal inh inconclusive, RORg inh inconclusive, Gal4-VP16 FLuc inconclusive
Cc1ccc(N(CCO)C(=S)Nc2ccccc2)cc1	BCR signal inh inconclusive, SW480 rereplic inconclusive
Cc1ccc(C)c(Cn2nnc3c(=O)[nH]c(C4CCCN(S(=O)(=O)Cc5ccccc5)C4)nc32)c1 (configuration not stated)	none
CC1CCN(Cc2nnnn2CCCC(=O)NC(c2ccccn2)C(F)(F)F)CC1 (configuration not stated)	MCF10A rerep 21µM
CCOc1ccc(-c2n[nH]c(=S)n2Cc2ccccc2)cc1	RORg inh 6.3µM, Gal4-VP16 FLuc 5.6µM
COc1ccccc1Cn1c(/C=C/c2ccccc2)nc2ccccc21	RORg inh inconclusive, MCF10A rerep inconclusive, SW480 rereplic inconclusive, Gal4-VP16 FLuc 22.4µM
C/C(=N\Nc1nc2ccccc2nc1C)c1ccccc1O	RORg inh 0.22µM, SW480 rereplic inconclusive, Gal4-VP16 FLuc 2µM
CC(=O)c1ccc(NC(=S)NCCc2cccc(Cl)c2)cc1	RORg inh 18µM, Gal4-VP16 FLuc inconclusive
Cc1ccc(S(=O)(=O)Oc2ccc(/C=C(/NC(=O)c3ccccc3)C(=O)NCC(=O)O)cc2)cc1	BCR signal inh inconclusive, SW480 rereplic 6.5µM
CC1(C)CCC2=C(O1)c1ccccc1C(=O)C2=O	RORg inh 2.5µM, Gal4-VP16 FLuc 5.6µM (no result: BCR signal inh, MCF10A rerep, SW480 rereplic, Giardia kill)
CC(C)N=C1NN=C(c2ccc(Cl)c(Cl)c2)CS1	BCR signal inh inconclusive, RORg inh 10µM, MCF10A rerep inconclusive, SW480 rereplic inconclusive, Gal4-VP16 FLuc inconclusive
O=C(CSc1ncnc2nc[nH]c12)Nc1nnc(SCc2ccc(Cl)c(Cl)c2)s1	BCR signal inh inconclusive, MCF10A rerep inconclusive
CC(C)(CNC(=O)c1ccc([N+](=O)[O-])c(Cl)c1)CNC(=O)c1ccc([N+](=O)[O-])c(Cl)c1	BCR signal inh inconclusive, RORg inh inconclusive, MCF10A rerep inconclusive, SW480 rereplic inconclusive, Gal4-VP16 FLuc 5µM
O=c1[nH]c(Cc2ccc(F)cc2)nc2scc(-c3ccc(F)cc3)c12	RORg inh inconclusive
O=C(c1cccs1)N(Cc1ccc(Cl)cc1)C1CCS(=O)(=O)C1 (configuration not stated)	SW480 rereplic inconclusive, Gal4-VP16 FLuc inconclusive
